CF NFkB inh – inhibitors of cystic fibrosis induced NF-kB. inhibition, % at 5 µM. AID 588850. 360,000 tested, 0.86% active. KKLEB NF-kB-GFP reporter, PAF-induced, GFP fluorescence overnight;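 active means at least 50% inhibition at 5 µM, scaled per plate between neutral and stimulator controls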;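 further: PAF is a Pseudomonas aeruginosa culture filtrate used as stimulus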
MITF TRPM1 inh – MITF TRPM1 promoter inhibition in SK-MEL-5 cells | inhibition, % at 12.5 µM | 330,000 tested, 0.83% active | SK-MEL-5 TRPM1 promoter luciferase, 24 h;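 active means mean inhibition across replicates of 60% or more, whatever share of single replicates reaches that level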
Peg3 prom inh-1 – inhibitors of Peg3 promoter; HeLa PEG-Prom luciferase reporter, luminescence, overnight; 360,000 tested, 1.7% active; inhibition, % at 20 µM;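 active means inhibition of at least 50% at 20 µM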
KKLEB cytotox – CF airway cell cytotoxicity counter-screen; KKLEB CF airway cells viability, ATPlite luminescence, overnight; active compounds read low; cells stimulated with P. aeruginosa culture filtrate; activity change (cytotoxicity), % at 5 µM; 360,000 tested, 0.36% active; AID 602141;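 active means corrected activity change at or below -50% at 5 µM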
HIF-2a inh – inhibitors of HIF-2a; 786-0 RCC cells HIF-2a reporter, luciferase luminescence, overnight; inhibition, % at 18.8 µM; 360,000 tested, 0.72% active; AID 624352;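 active means inhibition of the luminescence signal of 40% or more relative to plate controls, in a single-dose primary screen at 18.75 µM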
ABHD5 PLIN5 PPI – ABHD5-PLIN5 protein interaction inhibition; Q00G26+Q8WTS1; Split G. princeps luciferase complementation, luminescence, 4 h; inhibition, % at 4 µM; 360,000 tested, 0.78% active; AID 602281;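 active means inhibition above the mean inhibition across every tested compound plus 3 SD, cut at about 22% in these data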
Target sequence (Q00G26 whole entry, looked up): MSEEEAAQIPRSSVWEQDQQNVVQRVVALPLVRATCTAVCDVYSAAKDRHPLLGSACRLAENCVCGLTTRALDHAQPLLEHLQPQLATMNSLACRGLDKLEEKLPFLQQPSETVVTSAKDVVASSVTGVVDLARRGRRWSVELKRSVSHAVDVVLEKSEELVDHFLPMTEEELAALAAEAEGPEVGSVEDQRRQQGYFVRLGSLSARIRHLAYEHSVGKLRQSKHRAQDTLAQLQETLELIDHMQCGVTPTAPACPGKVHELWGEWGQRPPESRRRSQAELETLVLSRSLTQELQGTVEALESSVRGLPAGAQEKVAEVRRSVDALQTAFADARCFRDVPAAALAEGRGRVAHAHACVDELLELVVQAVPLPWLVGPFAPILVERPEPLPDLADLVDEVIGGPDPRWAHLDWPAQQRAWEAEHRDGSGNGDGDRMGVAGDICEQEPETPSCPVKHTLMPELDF
Target sequence (Q8WTS1 whole entry, looked up): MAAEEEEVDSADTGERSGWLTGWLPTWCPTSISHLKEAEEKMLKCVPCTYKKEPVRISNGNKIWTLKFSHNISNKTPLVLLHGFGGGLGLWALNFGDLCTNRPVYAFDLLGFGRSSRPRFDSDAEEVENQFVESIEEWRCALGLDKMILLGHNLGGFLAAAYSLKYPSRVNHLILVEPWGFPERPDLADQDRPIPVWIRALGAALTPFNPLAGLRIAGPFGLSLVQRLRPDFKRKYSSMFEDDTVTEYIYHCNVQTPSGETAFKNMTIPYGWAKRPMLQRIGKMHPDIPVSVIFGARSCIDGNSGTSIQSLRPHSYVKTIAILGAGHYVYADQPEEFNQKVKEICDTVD
Peg3 prom inh-2 – Peg3 promoter inhibition confirmation; shares compounds with Peg3 prom inh-1; HeLa PEG-Prom luciferase reporter, luminescence, overnight; inhibition, % at 20 µM; 1,300 tested, 84% active; AID 602417;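 active means at 20 µM dose, 40% or more inhibition averaged across four replicates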
A number is an active result. This is a sample that favours compounds with a hit; in the whole collection about 3% have one here.

How did CC(C)c1ccc(NC(=O)C2Cc3c(-c4cccc(F)c4)ccnc3O2)cc1 (stereo unspecified) do in these assays?
CF NFkB inh: inactive; Peg3 prom inh-1: inactive; KKLEB cytotox: inactive; HIF-2a inh: inactive; ABHD5 PLIN5 PPI: inactive

What do the screens show for `Cc1cc(C)cc(NC(=O)Cn2c(=O)oc3cc(S(=O)(=O)N4CCC(C)CC4)ccc32)c1`?
CF NFkB inh: inactive; Peg3 prom inh-1: 68.4; KKLEB cytotox: inactive; HIF-2a inh: inactive; ABHD5 PLIN5 PPI: inactive; Peg3 prom inh-2: 43.8

Results for CC(=O)NC(c1ccc(Cl)cc1)c1ccc2cccnc2c1O (stereo unspecified) ?
CF NFkB inh: inactive; MITF TRPM1 inh: inactive; Peg3 prom inh-1: 60; KKLEB cytotox: inactive; HIF-2a inh: inactive; ABHD5 PLIN5 PPI: inactive; Peg3 prom inh-2: 70

Results for COc1cc(C(=O)N/N=C(\C)c2ccccn2)cc(OC)c1OC ?
CF NFkB inh: inactive; MITF TRPM1 inh: inactive; Peg3 prom inh-1: 57.7; KKLEB cytotox: inactive; HIF-2a inh: inactive; ABHD5 PLIN5 PPI: inactive

Results for CC(C)(C)NC(=O)COC(=O)c1c2c(nc3ccccc13)CCC2 ?
CF NFkB inh: inactive; MITF TRPM1 inh: inactive; Peg3 prom inh-1: inactive; KKLEB cytotox: inactive; HIF-2a inh: inactive; ABHD5 PLIN5 PPI: inactive

How did COc1cccc(/C=N/NC(=O)c2ccc(-c3ccccc3)cc2)c1O do in these assays?
CF NFkB inh: inactive; MITF TRPM1 inh: 69; Peg3 prom inh-1: 55; KKLEB cytotox: inactive; HIF-2a inh: inactive; ABHD5 PLIN5 PPI: inactive; Peg3 prom inh-2: 69

How did CC(NC(=O)Cc1ccc([N+](=O)[O-])cc1)c1ccc2c(c1)OCO2 (stereo unspecified) do in these assays?
CF NFkB inh: inactive; MITF TRPM1 inh: inactive; Peg3 prom inh-1: inactive; KKLEB cytotox: inactive; HIF-2a inh: inactive; ABHD5 PLIN5 PPI: inactive

Results for CC(C)(C)OC(=O)NCCCCCNC(=O)c1nc[nH]c1C(=O)NCCCCCNC(=O)OC(C)(C)C ?
CF NFkB inh: inactive; MITF TRPM1 inh: inactive; Peg3 prom inh-1: 64; KKLEB cytotox: inactive; HIF-2a inh: inactive; ABHD5 PLIN5 PPI: inactive

Results for COc1cc(OC)c2cc(C(=O)N/N=C/c3ccccc3O)[nH]c2c1 ?
CF NFkB inh: inactive; MITF TRPM1 inh: inactive; Peg3 prom inh-1: 72.0; KKLEB cytotox: inactive; HIF-2a inh: inactive; ABHD5 PLIN5 PPI: inactive; Peg3 prom inh-2: 59.2

Results for CCCSCCCNC(=O)Cn1nc(CC)n2c(cc3c(OC)cccc32)c1=O ?
CF NFkB inh: inactive; Peg3 prom inh-1: 54; KKLEB cytotox: inactive; HIF-2a inh: inactive; ABHD5 PLIN5 PPI: inactive; Peg3 prom inh-2: inactive

How did Nc1ccn(C2OC(CO)C(O)C2O)c(=O)n1 (stereo unspecified) do in these assays?
CF NFkB inh: inactive; Peg3 prom inh-1: inactive; KKLEB cytotox: inactive; HIF-2a inh: inactive; ABHD5 PLIN5 PPI: inactive

What do the screens show for `COc1ccc(C(NC(=O)C(C)C)c2ccc3cccnc3c2O)cc1` (stereo unspecified)?
CF NFkB inh: inactive; MITF TRPM1 inh: 76; Peg3 prom inh-1: 61; KKLEB cytotox: inactive; HIF-2a inh: inactive; ABHD5 PLIN5 PPI: inactive; Peg3 prom inh-2: 66

What do the screens show for `CCCNC(=O)C1(C)CCN1C(=O)c1cc(C)n(C)n1` (stereo unspecified)?
CF NFkB inh: inactive; Peg3 prom inh-1: inactive; KKLEB cytotox: inactive; HIF-2a inh: inactive; ABHD5 PLIN5 PPI: inactive

Results for O=C(Nc1ccc(-c2nc3cc(NC(=O)c4cccs4)ccc3o2)cc1)c1cccs1 ?
CF NFkB inh: inactive; MITF TRPM1 inh: 73.4; Peg3 prom inh-1: inactive; KKLEB cytotox: inactive; HIF-2a inh: inactive; ABHD5 PLIN5 PPI: inactive

What do the screens show for `CCN(CC)CCN(C(=O)c1cc2c(ccc3ccccc32)oc1=O)c1nc2cc3c(cc2s1)OCCO3`?
CF NFkB inh: inactive; MITF TRPM1 inh: 74.6; Peg3 prom inh-1: 95.9; KKLEB cytotox: inactive; HIF-2a inh: inactive; ABHD5 PLIN5 PPI: inactive; Peg3 prom inh-2: inactive

How did COCCNC(=S)Nc1ccc(N2CCOCC2)c(S(=O)(=O)Nc2ccc(Cl)cc2)c1 do in these assays?
CF NFkB inh: inactive; Peg3 prom inh-1: inactive; KKLEB cytotox: inactive; HIF-2a inh: inactive; ABHD5 PLIN5 PPI: inactive

Results for CC1CCCN(S(=O)(=O)c2ccc(C(=O)Nc3nnc(C4CC4)o3)cc2)C1 (stereo unspecified) ?
CF NFkB inh: inactive; MITF TRPM1 inh: inactive; Peg3 prom inh-1: inactive; KKLEB cytotox: inactive; HIF-2a inh: inactive; ABHD5 PLIN5 PPI: inactive

Results for CN(C)C=NC(=O)c1[nH]c2ccc(Cl)cc2c1-c1ccccc1 ?
CF NFkB inh: inactive; MITF TRPM1 inh: inactive; Peg3 prom inh-1: 72; KKLEB cytotox: inactive; HIF-2a inh: inactive; ABHD5 PLIN5 PPI: inactive; Peg3 prom inh-2: 81

Results for Cc1ccc(C(=O)Nc2cc3ccccc3oc2=O)cc1 ?
CF NFkB inh: inactive; MITF TRPM1 inh: 90.9; Peg3 prom inh-1: 90.3; KKLEB cytotox: inactive; HIF-2a inh: 49.1; ABHD5 PLIN5 PPI: inactive; Peg3 prom inh-2: 61.7

What do the screens show for `CCOC(=O)Nc1ccc2c(c1)N(C(=O)N1CCN(C)CC1)c1ccccc1S2`?
CF NFkB inh: inactive; MITF TRPM1 inh: inactive; Peg3 prom inh-1: inactive; KKLEB cytotox: inactive; HIF-2a inh: inactive; ABHD5 PLIN5 PPI: inactive

Results for COc1ccc(-c2[nH]ncc2/C=C(/C#N)C(=O)NC2CCCCCC2)cc1 ?
CF NFkB inh: inactive; MITF TRPM1 inh: inactive; Peg3 prom inh-1: 50.2; KKLEB cytotox: inactive; HIF-2a inh: inactive; ABHD5 PLIN5 PPI: inactive

How did Cc1ccc(C(=O)Nc2cnc3ccccc3c2)cc1 do in these assays?
CF NFkB inh: inactive; MITF TRPM1 inh: 84; Peg3 prom inh-1: 99; KKLEB cytotox: inactive; HIF-2a inh: 84; ABHD5 PLIN5 PPI: inactive; Peg3 prom inh-2: 94

How did COC(=O)c1nn(-c2ccc3c(c2)OCO3)cc1O do in these assays?
CF NFkB inh: inactive; MITF TRPM1 inh: inactive; Peg3 prom inh-1: inactive; KKLEB cytotox: inactive; HIF-2a inh: inactive; ABHD5 PLIN5 PPI: inactive

Results for CN(C)c1ccc(/C=C/c2nc3ccccc3s2)cc1 ?
CF NFkB inh: inactive; MITF TRPM1 inh: 77.1; Peg3 prom inh-1: 102.1; KKLEB cytotox: -83.1; HIF-2a inh: 61.6; ABHD5 PLIN5 PPI: inactive; Peg3 prom inh-2: 66.6

Results for Nc1nc(N)c2cc(Sc3cccc(C(F)(F)F)c3)ccc2n1 ?
CF NFkB inh: inactive; Peg3 prom inh-1: 106.6; KKLEB cytotox: inactive; HIF-2a inh: inactive; ABHD5 PLIN5 PPI: inactive

What do the screens show for `CCCC(=O)NC(c1ccc(C(C)C)cc1)c1ccc2cccnc2c1O` (stereo unspecified)?
CF NFkB inh: inactive; MITF TRPM1 inh: inactive; Peg3 prom inh-1: 67; KKLEB cytotox: inactive; HIF-2a inh: inactive; ABHD5 PLIN5 PPI: inactive; Peg3 prom inh-2: 70

Compound activity (PubChem)
